Screening results (PubChem)
An excerpt weighted towards active compounds, which were near 4.2% of everything screened.
uPA generation: inhibitors of cell surface uPA generation. cell surface uPA generation assay, qHTS. Potency, µM (doses to about 38.3 µM), inactives show at the highest dose activity change, negative = inhibition, usual class: inhibitors. 330,000 compounds, 0.31% hits. AID 540303; active = well fitted inhibition curve with a large enough effect; inconclusive = small, poorly fitted or top-dose-only effect; inactive = no such curve, though single readings can be large or run the other way; tested in mouse RAW 264.7 cells; also: potency is read from the fitted curve at half-maximal effect; % is scaled to controls: 0 for no effect and ±100 for the full control effect; nearly all actives have a fitted effect of over 55% in size
ClpP mod: qHTS Assay for Activators of ClpP; ATP-dependent Clp protease proteolytic subunit (Bacillus subtilis (strain 168)), P80244; 340,000 compounds, 1.9% hits; purified B. subtilis ClpP, FRET peptide cleavage, 20 min; Potency, µM (titrated, usually from 57.5 µM), for the others: at the highest dose activity change, negative = active; active = well fitted falling curve with a large enough effect; inconclusive = small, poorly fitted or top-dose-only effect; inactive = no such curve, though single readings can be large or run the other way; also: potency is read from the fitted curve at half-maximal effect; the source files actives as falling curves though it sought activators and does not explain the sign; nearly all actives have a fitted effect of over 65% in size
Target sequence (P80244 whole entry, looked up): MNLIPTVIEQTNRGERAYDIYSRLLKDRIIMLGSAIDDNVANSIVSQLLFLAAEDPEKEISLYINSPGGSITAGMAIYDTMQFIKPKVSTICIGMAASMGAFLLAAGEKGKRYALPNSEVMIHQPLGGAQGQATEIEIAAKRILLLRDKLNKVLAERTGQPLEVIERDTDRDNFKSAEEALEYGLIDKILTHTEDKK
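Buffer: 100 mM Tris/HCl pH8, 100 mM KCl, 0.05% low protease BSA, 2.5% glycerol, 0.01% Tween-20. ClpP 10 microg/mL final; 20 min RT; delta FRET normalized to ADEP and DMSO controls.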
Sfp PPTase inh: Sfp phosphopantetheinyl transferase inhibition | Q9F4F7 | Biochemical Sfp PPTase activity, qHTS | Potency, µM, inactives show largest response in the series, negative = inhibition, usual class: inhibitors | 310,000 compounds, 3.5% hits | AID 1490;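 also: the enzyme is Sfp with the accession as filed and its product quenches rhodamine fluorescence; potency is read from the fitted curve at half-maximal effect; 0% = enzyme reaction without inhibitor and -100% = no enzyme wells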
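After 15 min at room temperature with compound, 15 nM Sfp received 5 uM rhodamine-CoA plus 12.5 uM BHQ-2-ybbR (50 mM Hepes pH 7.6, 10 mM MgCl2). Rate came from the fluorescence difference over 30 min, ex 525/em 598 nm.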
TCR activator: activates T cell receptor signaling. 330,000 tested, under 10 active. primary human leukocytes, anti-CD3, IL-2 HTRF, 48 h. Potency, µM (series often up to 9.22 µM), for the others: at the top dose activation of IL-2 secretion, most hits filed as activators; also: % of control where 0% means no effect
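Compounds are tested in HTS on primary human leukocytes co-incubated with a-CD3 beads for 48 hr. IL-2 output is measured by time-resolved FRET.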
ClpP validation: validation of B. subtilis ClpP protease hits (inhibitors) | 470 compounds, 40% hits | Potency, µM (titrated, usually from 57.5 µM), for inactives: top-dose activity change, negative = inhibition, usual class: inhibitors | shares compounds with ClpP mod | purified B. subtilis ClpP, FRET-FV substrate cleavage, 20 min; also: potency is read from the fitted curve at half-maximal effect; % is scaled to controls: 0 for no effect and ±100 for the full control effect; nearly all actives have a fitted effect of over 70% in size
The depositor's hits bear a star; ? = inconclusive; . = no result given; [ ] = another dose, or the depositor's remark. Unless noted, calls follow the shape of the dose curve; as a rule, active = well fitted curve in the direction sought with a large enough effect; inconclusive = small, poorly fitted or top-dose-only effect, or another doubt; inactive = no such curve, though single readings can be large; an effect the other way counts as inactive or inconclusive.

SMILES	uPA generation	ClpP mod	Sfp PPTase inh	TCR activator	ClpP validation
C(=NNc1ccc2ccccc2n1)c1ccccn1	.	0%	.	.	.
O=C(Nc1ccc2c(c1)Cc1ccccc1-2)c1ccncc1	1%	10µM*	-2%	5%[46.1 µM]	-6%
CC1=NN(C(=O)c2ccc(Cn3cc([N+](=O)[O-])cn3)cc2)C(O)(C(F)(F)F)C1 (stereo not drawn)	3%	3%	0%	-3%[46.1 µM]	.
O=c1[nH]c(CN2CCN(c3ccccc3O)CC2)nc2scc(-c3ccccc3Cl)c12	3%	-1%	23%	8%	.
O=C1NCCCC1C(=O)N/N=C/c1cccc(Cl)c1 (stereo not drawn)	0%	.	3%	-17%	.
O=C(c1ccccn1)N(Cc1ccco1)C1(C(=O)NC2CCCC2)CCCCC1	-4%	2.5µM*	8%	-5%	0%
Cc1c(C(=O)N2CCOCC2)sc2ncn(CC(=O)N3CCC(C)CC3)c(=O)c12	1%	3.2µM*	14%	-3%	-1%
c1ccc(-c2nc3ccccc3[nH]2)cc1	?	4%	20%	-7%	.
Cc1ccc(S(=O)(=O)Nc2ccc3cn[nH]c3c2)cc1	-10%	-2%	.	-6%	.
COc1ccc(CCn2c(=N)c(C(=O)NCc3ccco3)cc3c(=O)n4ccccc4nc32)cc1OC	-25%	1%	.	-2%	.
CCN1CCN(CCn2c(=S)[nH]c3cc4c(cc3c2=O)OCO4)CC1	0%	-1%	-6%	-4%	.
COc1ccccc1NC(=O)Cn1c2ccccc2c2nc3n(c(=O)c21)CCS3	6%	3.2µM*	-47%	-3%	?
COc1ccc(-c2cn(-c3ccc(C)cc3)c(S(=O)(=O)CC(=O)Nc3ccc(F)cc3)n2)cc1	.	-2%	.	.	.
O=C(Nc1ccc2ccccc2c1)c1nc(S(=O)(=O)Cc2ccccc2F)ncc1Cl	.	-22%	.	.	.
CC(=O)Nc1ccc(-c2cc(-c3ccc(NC(C)=O)cc3)nc(-c3ccccc3)n2)cc1	-17%	7.9µM*	3%	13%	24µM*
CC(=O)Nc1ccc(NC(=O)c2ccc(N(C)S(=O)(=O)c3ccc(C)cc3)cc2)cc1	4%	101%	9%	-2%	?
Cc1ccc(N2C(=O)C(Cl)=C(Nc3c(C)n(C)n(-c4ccccc4)c3=O)C2=O)cc1	-9%	-1%	?	3%	.
C=CCN1CCN(C(c2ccc(OC)c(OC)c2)c2nnnn2C(C)(C)C)CC1 (stereo not drawn)	-3%	-1%	79µM*	8%	.
Brc1cccc(-c2nnn3c2nc(NCc2ccc4c(c2)OCO4)c2ccccc23)c1	.	23%	.	.	?
CC(CN1CCOCC1)OC(=O)c1ccccc1 (stereo not drawn)	3%	-7%	14%	-2%	.
Cc1ccc2[nH]c(=O)c(CN(Cc3ccc4c(c3)OCO4)Cc3nnnn3C3CCCC3)cc2c1	-10%	81%	4%	-4%	-19%
CC(=O)c1ccc(C(=O)N(Cc2cccnc2)c2nc3c(C)c(C)ccc3s2)cc1	.	-1%	.	.	.
NC(=O)c1ccccc1NS(=O)(=O)Cc1ccccc1	2%	7.9µM*	-22%	-15%	22µM*
O=C(Cn1c(=O)n(Cc2ccc(Cl)cc2)c(=O)c2cccnc21)Nc1ccccc1C(F)(F)F	.	-1%	.	.	.
Cc1cccc(-c2nnc(SCc3ccccc3)o2)c1	0%	2%	-12%	-8%	.
COc1cccc2c3c(c(C)nc12)CC(C)O3 (stereo not drawn)	-2%	7.9µM*	19%	3%	7.7µM*
COc1ccc(S(=O)(=O)N2CCCCC2)cc1NC(=O)C1CC(=O)N(Cc2ccccc2)C1 (stereo not drawn)	-5%	-2%	.	-11%	.
COc1cc(-c2nc(-c3ccccc3)c(-c3ccc(F)cc3)[nH]2)cc2c1OCO2	2%	10µM*	7%	-3%[46.1 µM]	22µM*
CC(=O)N1N=C(c2ccncc2)OC12CCCC2	0%	10µM*	16%	4%	24µM*
CCC(=O)N1CCc2cc(Br)cc(S(=O)(=O)CCC(=O)Nc3cccc(C)c3C)c21	.	1%	.	.	.
